# Screening data from PubChem BioAssay.
# A selection: hits, their analogues and other compounds. The true share with any hit is near 0.9%.
# PPARg SRC3 recr = promotes SRC-3 coactivator recruitment by human PPARgamma | P37231 | biochemical PPARgamma/SRC-3 coactivator recruitment assay | activation, % at 8 µM | 0.26% of 200,000 active | AID 731; in the data active = activation above about 23%;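 note: 0% = DMSO and 100% = reference agonist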
# PPARg SRC1 recr = PPARgamma-driven SRC-1 recruitment agonism. activation, % at 8 µM. 0.41% of 200,000 active. AID 631. PPARgamma-SRC-1 coactivator recruitment biochemical assay. P37231; in the data active = activation above about 19%;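 note: 0% = DMSO and 100% = reference agonist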
# SRC3 TRFRET art = counter-screen for PPARgamma SRC-3 recruitment agonists: TR-FRET artefact; TR-FRET ratio at 8 µM; PPARgamma/SRC-3 format; hits give high values; 0.39% of 99,000 active; AID 1048; in the data active = TR-FRET ratio above about 2000
# SRC2 TRFRET art = flags TR-FRET format artefacts in PPARgamma SRC-2 recruitment agonist screen | TR-FRET artefact counter-screen; hits give high values | TR-FRET ratio at 8 µM | 0.4% of 200,000 active | AID 1049; in the data active = TR-FRET ratio above about 2000
# PPARg SRC2 recr = PPARgamma-driven SRC-2 recruitment agonism; PPARgamma LBD-SRC-2 recruitment, biochemical; activation, % at 8 µM; 0.34% of 200,000 active;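 note: 0% = vehicle and 100% = reference agonist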
# SRC1 TRFRET art = counter-screen for PPARgamma SRC-1 recruitment agonists: TR-FRET artefact | 0.34% of 99,000 active | TR-FRET detection artefact counter-screen, emission ratio; hits give high values | TR-FRET ratio at 8 µM; in the data active = TR-FRET ratio above about 2300
# PPARg SRC2 ag = confirmation of agonists of SRC-2 recruitment by human PPARgamma. AID 1297. shares compounds with PPARg SRC3 recr. biochemical SRC-2 recruitment by PPARgamma. activation, % at 8 µM. 52% of 790 active;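 note: 0% = vehicle alone and 100% = reference agonist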
# PPARg SRC1 ag = confirmation of agonists of SRC-1 recruitment by human PPARgamma | shares compounds with PPARg SRC3 recr | PPARgamma–SRC-1 coactivator recruitment biochemical assay | activation, % at 8 µM | 43% of 790 active; in the data active = activation above about 20%;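 note: 0% = vehicle wells and 100% = reference agonist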
# PPARg SRC3 conf = confirmation of agonists of SRC-3 recruitment by human PPARgamma | activation, % at 8 µM | 29% of 790 active | shares compounds with PPARg SRC3 recr | biochemical PPARgamma-SRC-3 coactivator recruitment, agonist mode; in the data active = activation above about 24%;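 note: 0% = vehicle wells and 100% = reference agonist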
# Active calls of the source: *; / = no result shown. Cut-off read from the data, not from the text of the source, unless noted: active = activation above about 22%; inactive = the rest.
SMILES,PPARg SRC3 recr,PPARg SRC1 recr,SRC3 TRFRET art,SRC2 TRFRET art,PPARg SRC2 recr,SRC1 TRFRET art,PPARg SRC2 ag,PPARg SRC1 ag,PPARg SRC3 conf
Cn1c(=S)[nH]c2c(c1=O)C(C)(C)Cc1ccccc1-2,25*,40*,2669*,2681*,45*,3109*,37*,24*,24*
O=c1oc(-c2ccccc2F)nc2c1cnn2-c1ccccc1,24,23*,/,1482,18,/,14,25*,27*
N#Cc1c2n(c(=S)n(-c3ccc(F)cc3)c1=O)CCCCC2,-1,-8,1322,1496,-2,1809,/,/,/
CCC(C)NC(=O)COc1ccc(OCc2ccccc2)cc1 (configuration not stated),7,0,1682,1797,6,1722,/,/,/
S=c1[nH]nc(-c2ccco2)n1-c1ccc(Cl)cc1,18,16,2067*,1660,23*,2279,18,9,11
C#CCn1cc(/C=N/Nc2nc3ccccc3[nH]2)c2ccccc21,13,15,1807,1820,30*,2389*,7,11,8
O=C(COC(=O)c1ccc2[nH]c3c(c2c1)CCCC3)Nc1ccccc1,0,-3,1649,1493,-6,1627,/,/,/
CCCOc1ccc(N2CC(C(=O)NCCc3ccc(OC)c(OC)c3)CC2=O)cc1 (configuration not stated),1,-9,1512,1626,4,1900,/,/,/
CCn1c(=S)ccc2ccc(OC)cc21,40*,21*,/,2084*,39*,/,9,4,6
COc1ccccc1CNC(=O)/C=C/c1ccc(Br)o1,0,10,1802,1680,2,2053,/,/,/
O=C(NCc1ccc(Cl)cc1)c1ccc2nc[nH]c2c1,0,2,1741,1604,17,2039,/,/,/
CCOc1cc(C=O)cc(Br)c1OCC(N)=O,0,-7,1478,1383,0,1725,/,/,/
COc1cccc(NC(=O)N2CCN(c3nnnn3-c3ccccc3)CC2)c1,1,3,1555,1579,-1,1571,/,/,/
CCn1c(=O)cc(SCC(=O)N(C)Cc2ccccc2)c2ccccc21,34*,32*,/,2336*,47*,/,42*,28*,27*
CCc1ccc(NC(=O)N(C2CCCCC2)C(C)c2cccnc2)cc1 (configuration not stated),-5,-5,/,1349,-4,/,/,/,/
CN(C)c1ccc(/C=C/c2ccncc2)cc1,10,-4,/,1455,3,/,/,/,/
COc1ccc([N+](=O)[O-])cc1N(CC(=O)N1CCOCC1)S(C)(=O)=O,5,6,1338,1469,1,1685,/,/,/
CCSC1=NSC2=NC(=O)/C(=C\c3coc4ccccc4c3=O)C(=N)N12,23*,8,1460,1696,13,1609,9,8,20
O=C(CSc1ncnc2c1oc1ccccc12)OCc1ccccc1,42*,46*,/,2399*,55*,/,41*,34*,29*
CC(=O)Oc1c(/C=C(\C#N)C(N)=O)[nH]c2ccccc12,10,21*,1629,1474,22*,1870,22*,12,13
COc1cc2oc(=O)c(Br)c(C)c2c(OC)c1OC,62*,41*,/,2553*,46*,/,40*,34*,24*
CCOC(=O)c1c(C)[nH]c(C)c1C(=O)CSc1nc2ccccc2c(=O)n1-c1ccc(CC)cc1,2,3,1640,1617,6,1883,/,/,/
COc1ccccc1Nc1nc2ccccc2[nH]1,27*,11,/,1580,8,/,8,7,4
COc1cccc(NC2=C(Cl)C(=O)OC2OC(=O)c2ccco2)c1 (configuration not stated),4,7,1556,1493,-3,1823,/,/,/
COC(=O)c1sccc1NC(=O)Nc1ccc(Cl)c(Cl)c1,14,19*,/,1921,23*,/,8,2,4
SMILES,PPARg SRC3 recr,PPARg SRC1 recr,SRC3 TRFRET art,SRC2 TRFRET art,PPARg SRC2 recr,SRC1 TRFRET art,PPARg SRC2 ag,PPARg SRC1 ag,PPARg SRC3 conf
O=C(COc1ccccc1Br)N1CCN(c2ccccc2)CC1,-6,7,/,1594,8,/,/,/,/
CC(=O)c1cnc(-c2ccccc2Cl)s1,13,22*,1925,1855,15,2031,20,12,10
Cc1cc(Br)c2nc3c(c(C(=O)O)c2c1)CCCCC3,50*,53*,4157*,4070*,98*,3214*,67*,43*,47*
CCOC(=O)C1CCCN(CC(=O)Nc2c(C(=O)OC)[nH]c3ccc(Br)cc23)C1 (configuration not stated),42*,26*,/,2688*,40*,/,34*,23*,24*
COC(=O)c1cccc(NC(=S)NCc2ccc(F)cc2)c1,7,18,1459,1653,12,2083,/,/,/
COc1ccc2oc(C(=O)CCC(=O)O)c(N)c2c1,18,0,/,1609,9,/,/,/,/
Cn1c(=O)cc(SCC(=O)NCc2ccc(F)cc2)c2ccccc21,16,25*,2264*,2135*,18,2122,22*,18,15
COc1ccc(Cl)cc1NC(=S)N(Cc1ccc(C(=O)O)cc1)Cc1ccc(OC)c(OC)c1,1,9,1460,1498,3,2031,/,/,/
CCOc1ccc(S(=O)(=O)Nc2ccccc2C(=O)NCc2ccco2)cc1,10,9,/,1630,5,/,/,/,/
Cc1ccc(CSCC(=O)N/N=C/c2sccc2C)cc1,11,-1,/,1594,-1,/,/,/,/
N#Cc1c(-c2ccco2)nc(SCc2ccc(F)cc2)[nH]c1=O,39*,20*,/,2187*,45*,/,24*,15,16
COc1ccc(-c2cn3c(C)c(C(=O)Nc4cc(NC(C)=O)ccc4OC)sc3n2)cc1,47*,23*,/,2510*,39*,/,41*,34*,25*
O=C(Nc1ccc(N2CCOCC2)cc1)C1CC(=O)N(c2ccc(F)cc2)C1 (configuration not stated),3,-2,1730,1370,5,1693,/,/,/
CN(Cc1ccccc1)C(=O)CSc1cc(=O)n(C)c2ccccc12,31*,46*,2514*,2656*,17,3203*,32*,22*,24*
COC(=O)c1sccc1NC(=O)c1cc(-c2cccc(C)c2)nc2ccccc12,13,9,/,2058*,26*,/,2,5,2
Cc1nn(Cc2ccccc2)c(Cl)c1/C=C/C(=O)OCC(=O)N1CCCC1=O,0,-7,1207,1516,5,1801,/,/,/
